Assay results: PubChem BioAssay (NCI)
This is part of a sample that, as a whole, favours compounds with a hit. Of some 83,000 tested, about 20% had one in any assay.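 A percent growth of 40 corresponds to 60% growth inhibition; 0 means no net growth; -100 means all cells died. Active threshold: below 10.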 Calls of active or inactive are those of the source. *1 amine or outer side, *2 acyl side, *3 side chain or, on linkers, in order; H or OH if unused. Where a SMILES comes first, the peptide text is derived from it. Bridges are numbered along the chain shown (N, C = ends). Roman numbers before positions name the chains, in order. [ ]: non-standard residue; d: D form. Actinocin(1to9) = Cc1c2oc3c(C)ccc(C(=O)[*:2])c3nc-2c(C(=O)[*:1])c(N)c1=O; NMeV = CN[CH](C(=O)O)C(C)C; Sar = CNCC(=O)O

Tests used:
Assay in all cases: NCI-60 one-dose screen, 48 h (100 = growth as untreated, 0 = no growth, -100 = all killed)
[1] = test system: DU-145 prostate; details: 10 µM unless noted
[2] = test system: K-562 leukemia; details: 10 µM unless noted
[3] = test system: MALME-3M melanoma; details: 10 µM unless noted
[4] = test system: MDA-MB-231 breast; details: 10 µM unless noted
[5] = test system: RXF 393 renal; details: 10 µM unless noted
[6] = test system: SF-268 CNS; details: 10 µM unless noted
[7] = test system: SF-295 CNS; details: 10 µM unless noted
[8] = test system: SF-539 CNS; details: 10 µM unless noted
[9] = test system: UACC-257 melanoma; details: 10 µM unless noted
[10] = test system: M14 melanoma; details: 10 µM unless noted
[11] = test system: HCT-15 colon; details: 10 µM unless noted
[12] = test system: SNB-75 CNS; details: 10 µM unless noted
[13] = test system: SNB-19 CNS; details: 10 µM unless noted
[14] = test system: U251 CNS; details: 10 µM unless noted
[15] = test system: SK-MEL-5 melanoma; details: 10 µM unless noted
[16] = test system: UACC-62 melanoma; details: 10 µM unless noted
[17] = test system: LOX IMVI melanoma; details: 10 µM
[18] = test system: SK-MEL-28 melanoma; details: 10 µM unless noted
[19] = test system: HT29 colon; details: 10 µM unless noted
[20] = test system: PC-3 prostate; details: 10 µM unless noted

Measured: growth

Nc1cc(-c2ccccc2)ccc1O
inactive: [1] 103% | [2] 59.2% | [3] 121% | [4] 82.7% | [5] 30.3% | [6] 78.2% | [7] 134% | [8] 105% | [9] 120% | [10] 103% | [11] 93.3% | [12] 105% | [13] 98.5% | [14] 101% | [15] 118% | [16] 88% | [17] 90% | [18] 93.3%

O=C1/C(=C\c2ccc([N+](=O)[O-])cc2)CS(=O)(=O)C/C1=C/c1ccc([N+](=O)[O-])cc1
active: [1] -78.2% | [2] -27.8% | [3] -62.7% | [4] -86.9% | [5] -100% | [6] -49% | [7] -16% | [8] -64% | [9] -89.8% | [10] -92.2% | [11] -86.7% | [19] -57.7% | [12] -89.6% | [13] -96.3% | [14] -86.6% | [20] -81.6% | [16] -90.7% | [17] -82.8%

CC(=O)c1c(O)c(C)c(O)c2c1OC1=CC(=O)C(C(C)=O)C(=O)C12C (stereo unspecified)
inactive: [1] 107% | [2] 68.9% | [3] 79.4% | [4] 96.3% | [5] 105% | [6] 88.9% | [7] 16.7% | [8] 98% | [9] 97.8% | [10] 67.6% | [11] 84.4% | [13] 96.9% | [14] 74.9% | [20] 45.3% | [15] 90.9% | [16] 62.8% | [18] 84.4%

O=C(Cc1ccccc1)C(F)(F)F
inactive: [1] 103% | [2] 94.5% | [3] 99.4% | [4] 96.5% | [5] 104% | [6] 98.9% | [7] 101% | [8] 97% | [9] 18.1% | [10] 99.6% | [11] 107% | [19] 112% | [12] 92.4% | [13] 109% | [14] 97.8% | [20] 96.3% | [16] 104% | [17] 96.5% | [18] 99.2%

c1ccc(-c2cc3cc4ccccc4cn3c2)cc1
inactive: [1] 101% | [2] 64.3% | [3] 91.3% | [4] 81.6% | [5] 104% | [6] 95.7% | [7] 84.8% | [8] 104% | [9] 91.6% | [10] 94.7% | [11] 100% | [19] 105% | [12] 89.9% | [13] 92.3% | [14] 82.4% | [20] 78.9% | [15] 80.6% | [17] 86% | [18] 98.5%

N#CCc1cccc2ccccc12
inactive: [1] 123% | [2] 103% | [3] 110% | [4] 103% | [5] 114% | [6] 116% | [7] 123% | [8] 101% | [9] 105% | [10] 109% | [11] 100% | [19] 96% | [13] 110% | [14] 108% | [20] 90.9% | [15] 104% | [16] 111% | [17] 108% | [18] 94.7%

Oc1ccc2ccccc2c1N=Nc1ccccn1
inactive: [1] 50.2% | [2] 15.2% | [3] 59.7% | [4] 36.3% | [5] 38.3% | [6] 36% | [7] 26.8% | [8] 15.7% | [9] 17.6% | [10] 15.6% | [11] 26.9% | [19] 20.9% | [12] 59.1% | [13] 53.4% | [14] 30.5% | [15] 23.7% | [16] 29.8% | [18] 40.7%
active: [17] 6.2%

O=[N+]([O-])c1ccc([I+]c2ccccc2)cc1
inactive: [4] 35.4% | [5] 57.8% | [7] 77.9% | [9] 29.7% | [11] 62.1% | [20] 62.3%
active: [1] -10.5% | [2] 9.29% | [3] -0.265% | [6] -69.7% | [8] 1.87% | [10] -36.6% | [19] -55.8% | [13] -70.9% | [14] -97.1% | [15] -29.5% | [16] -17.6% | [17] -81.9% | [18] -76.8%

CCC(C)C1NC(=O)C(NC(=O)c2c3nc4c(C(=O)NC5C(=O)NC(C(C)CC)C(=O)N6CCCC6C(=O)N(C)CC(=O)N(C)C(C(C)C)C(=O)OC5C)ccc(C)c4oc-3c(C)c(=O)c2N)C(C)OC(=O)C(C(C)C)N(C)C(=O)CN(C)C(=O)C2CCCN2C1=O (stereo unspecified) (I: TIP[Sar][NMeV] / II: TIP[Sar][NMeV]; ester I:1-I:C, II:1-II:C; linker I:N-II:N via Actinocin(1to9); configuration not given here)
active: [2] 1.13% | [3] -74.1% | [4] -12.7% | [5] 1.32% | [6] -11.7% | [7] -11.3% | [8] -36.9% | [9] -8.32% | [10] -95.6% | [11] 2.48% | [19] 0.216% | [12] -87.2% | [13] 4.27% | [14] 1.81% | [20] -3.84% | [16] -67.8% | [17] 0.241%
inactive: [1] 15.5%
